PLAP activator: activators of human placental alkaline phosphatase. P05187. activation fold at 20 µM. 96,000 tested, 1.2% active. purified PLAP enzyme, luminescent substrate read-out; active compounds read high. AID 696; in the data active = activation fold above about 2
Target sequence (P05187 whole entry, looked up): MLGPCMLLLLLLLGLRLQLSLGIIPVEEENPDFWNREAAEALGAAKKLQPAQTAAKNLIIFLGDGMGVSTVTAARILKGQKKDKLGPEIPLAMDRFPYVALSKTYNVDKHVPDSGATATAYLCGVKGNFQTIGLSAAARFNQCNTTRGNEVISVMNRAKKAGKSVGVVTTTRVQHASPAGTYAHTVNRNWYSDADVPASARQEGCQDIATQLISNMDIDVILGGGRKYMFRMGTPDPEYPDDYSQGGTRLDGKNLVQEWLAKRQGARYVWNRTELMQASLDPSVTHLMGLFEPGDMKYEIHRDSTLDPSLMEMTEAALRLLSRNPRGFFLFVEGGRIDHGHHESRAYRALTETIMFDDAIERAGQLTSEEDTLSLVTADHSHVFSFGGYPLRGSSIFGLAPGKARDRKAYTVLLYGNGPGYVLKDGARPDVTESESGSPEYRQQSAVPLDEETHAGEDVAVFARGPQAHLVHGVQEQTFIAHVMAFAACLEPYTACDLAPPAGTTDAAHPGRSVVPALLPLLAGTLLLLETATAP
CYP2C9 inh: inhibitors of human CYP2C9. AID 777. inhibition, % at 5 µM. 96,000 tested, 20% active. CYP2C9 Supersomes, luciferin-H conversion, luminescence;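 active = blocking of liver enzyme CYP2C9 beyond about 50% at 5 µM, limit read from the data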
CYP2C19 inh: human CYP2C19 inhibition | P33261 | CYP2C19 Supersomes, luciferin-H EGE luminescence, 30 min | inhibition, % at 5 µM | 96,000 tested, 21% active | AID 778;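 active = CYP2C19 inhibition above a set limit at 5 µM in the primary screen, cut at about 50% in these data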;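 also: plate controls were negative control wells for no effect and 2.5 mM tranylcypromine positive control for full effect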
CYP2C19 activ: cytochrome P450 2C19 (human) activation; P33261; recombinant CYP2C19, luciferin-H EGE luminescence; active compounds read high; 0 = fully inhibited enzyme, 1 = untreated enzyme; activation factor at 5 µM; 96,000 tested, under 10 active;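 active = activation factor of at least 2 at 5 µM in the primary screen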;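 also: 0 = wells with 2.5 mM tranylcypromine and 1 = vehicle-only wells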
CYP2C9 activ: increases human cytochrome P450 2C9 activity; P11712; recombinant CYP2C9, luciferin-H conversion, luminescence; active compounds read high; factor 1 = untreated enzyme, 0 = blocked; activation factor at 5 µM; 96,000 tested, 1.4% active; AID 1024;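 active = activation factor of 2 or more for CYP2C9 at a 5 µM dose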;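 also: 0 = sulfaphenazole-blocked wells and 1 = vehicle-only wells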
Starred values were filed as active, the others as inactive. Most compounds without a hit are left out; they make up all but 31% or so of the library.

SMILES	PLAP activator	CYP2C9 inh	CYP2C19 inh	CYP2C19 activ	CYP2C9 activ
COc1ccc(-c2[nH]c(-c3cccc(OC)c3)nc2SCC(=O)NCc2ccco2)cc1	1.6	84*	94*	0.1	0.2
COc1ccccc1-n1c(SCC(=O)N2CCOCC2)nc(O)c(Cc2ccccc2)c1=O	1.2	-18	-18	1.2	1.2
Cc1ccc(SCCC(=O)NCc2ccco2)cc1	0.9	69*	38	0.6	0.3
COc1ccc(CNC(=O)C(C#N)c2nc3ccccc3nc2N2CCCC2)cc1 (centres undefined)	1.3	24	16	0.8	0.8
Cc1cccc(N2CCCn3c2nc2c3c(=O)n(CCN3CCOCC3)c(=O)n2C)c1	1.2	24	12	0.9	0.8
CCn1c(SCC(=O)NCc2ccco2)nnc1-c1cccs1	1.5	36	34	0.7	0.6
CCCCOc1[nH]c2nc(-c3ccco3)n(Cc3ccco3)c(=N)c2c1C#N	1.3	81*	61*	0.4	0.2
COc1ccccc1NC(=O)CSc1nnc(CC(=O)Nc2cccc(C(F)(F)F)c2)n1C	0.8	-49	51*	0.5	1.5
CC(C)(CN=C1NS(=O)(=O)c2ccccc21)CNC(=O)CN1C(=O)c2ccccc2C1=O	1	46	22	0.8	0.5
CCOc1ccc(N2C(=O)/C(=C/c3cccs3)N(CC(=O)OC)C2=S)cc1	0.8	-2	22	0.8	1
CCOc1ccc(OCC)c(NC(=O)C2COc3ccccc3O2)c1 (centres undefined)	1.2	-23	17	0.8	1.2
Cc1ccc(C(=O)CCC2CCCCC2=O)cc1 (centres undefined)	0.9	42	84*	0.2	0.6
COc1cc(Cl)cc(C2NC(=O)NC(C)=C2C(C)=O)c1OCC(=O)O (centres undefined)	1.4	7	-14	1.1	0.9
CN1c2ccccc2C(C)(C)[C@]12C=Cc1cc(O)ccc1O2	0.5	95*	97*	0	0.1
Cc1cc(Cl)ccc1NC(=S)NCc1cccs1	0.7	63*	97*	0	0.4
Cn1nnc2cc(C(=O)N3CCN(c4ccccc4)CC3)ccc21	1	10	34	0.7	0.9
COc1ccc2[nH]c(=O)c(C(c3nnnn3C3CCCC3)N3CCN(Cc4ccc5c(c4)OCO5)CC3)cc2c1 (centres undefined)	2*	84*	-8	1.1	0.2
CN(CC(=O)Nc1ccc(S(N)(=O)=O)cc1)c1ccccc1	1.2	-4	-10	1.1	1
C=CCOc1ccc(C(=O)NC2CCCCC2)cc1	0.8	11	3	1	0.9
Cc1occc1-c1nnc(SCC(=O)N2CCc3ccccc32)o1	1	16	74*	0.3	0.8
CCOC(=O)c1sc(/N=C/c2c(C)[nH]n(-c3ccccc3)c2=O)c(C#N)c1C	1.3	28	-10	1.1	0.7
O=C1CC(c2ccc3c(c2)OCO3)CN1 (centres undefined)	1.1	-8	-2	1	1.1
NC1(N)OC(CN2C(=O)c3ccccc3C2=O)CS1 (centres undefined)	1	12	52*	0.5	0.9
Cc1ccc(SC(C)C(=O)N2CCCC2)cc1 (centres undefined)	1	18	76*	0.2	0.8
O=C(Cc1ccccc1)NC(=S)Nc1cccc(C(F)(F)F)c1	0.9	13	2	1	0.9
SMILES	PLAP activator	CYP2C9 inh	CYP2C19 inh	CYP2C19 activ	CYP2C9 activ
COc1ccc(CCNC(=O)CNCC2CCCO2)cc1OC (centres undefined)	1.5	1	5	1	1
CCN(CC)c1ccc2cc(C(=O)Nc3cccnc3N3CCOCC3)c(=O)oc2c1	1	-13	-10	1.1	1.1
Cc1ccc(N(C(=O)C(F)(F)F)C(C(=O)NC2CCCCC2)c2cccs2)cc1 (centres undefined)	1	55*	31	0.7	0.4
CCn1c(-c2ccc(OC)c(OC)c2)n[nH]c1=S	0.9	8	4	1	0.9
COc1ccc(S(=O)(=O)N(CCc2ccccc2)CC(=O)NC(C)C)cc1	1.1	58*	56*	0.4	0.4
O=C(O)c1cc(-c2ccc3c(c2)OCO3)nc2ccccc12	1	40	-2	1	0.6
CCN(CCNC(=O)CN1CCN(Cc2ccc(Cl)cc2)C1=O)c1ccccc1	1.8	52*	57*	0.4	0.5
COc1cc(/C=C/C(C)=O)cc(OC)c1OC	0.9	12	8	0.9	0.9
COc1ccccc1N(C(=O)c1ccco1)C(C(=O)NC1CCCC1)c1cccnc1 (centres undefined)	1	-18	-5	1	1.2
Cc1c(O)c(CN2CCCCC2)cc2c3c(c(=O)oc12)CCC3	1	70*	42	0.6	0.3
O=C(NC(NC(=S)Nc1ccccc1C(=O)O)C(Cl)(Cl)Cl)c1cccc([N+](=O)[O-])c1 (centres undefined)	1.3	71*	-5	1	0.3
